Compound activity (PubChem)
ADAM10 inh = inhibits human ADAM10; O14672; recombinant ADAM10, EDANS/DABCYL FRET peptide cleavage, 3 h; inhibition, % at 7 µM; actives 0.62% (n = 370,000);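 active = inhibition above a per-campaign cutoff equal to the mean of compounds falling between control-based bounds plus 3 SD, cut at about 20% in these data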;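 also: 0% = DMSO wells while the 100% control is not disclosed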
NPR2 activator = GC-B (human) receptor activation | P20594 | HEK293-GC-B cells, CNP EC30, cGMP TR-FRET; 0% at EC30 CNP, 100% saturating CNP | activation, % at 10 µM | actives 0.11% (n = 370,000) | AID 1920062;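 active = activation at 10 µM reaching about 35% in either raw or pattern-adjusted values, limit read from the data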
FAS TE block = FAS thioesterase (human) inhibition; P49327; recombinant FAS-TE, OMFH fluorogenic substrate, fluorescence endpoint; inhibition, % at 15 µM; actives 0.67% (n = 360,000); AID 602261;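 active = compounds whose normalised, plate-corrected inhibition of enzyme fluorescence in the single-dose primary screen is 50% or more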;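 also: 0% = DMSO with enzyme and 100% = substrate without enzyme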
ADAM17 inh = inhibitors of human ADAM17; P78536; recombinant ADAM17, EDANS/DABCYL FRET peptide cleavage; inhibition, % at 6.95 µM; actives 0.83% (n = 370,000); AID 720648;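 active = inhibition above the mean of compounds lying between control limits plus 3 SD, set per campaign, cut at about 8.5% in these data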;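 also: 0% = DMSO-only wells as the low control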
Target sequence (P78536 215-824 limits assumed): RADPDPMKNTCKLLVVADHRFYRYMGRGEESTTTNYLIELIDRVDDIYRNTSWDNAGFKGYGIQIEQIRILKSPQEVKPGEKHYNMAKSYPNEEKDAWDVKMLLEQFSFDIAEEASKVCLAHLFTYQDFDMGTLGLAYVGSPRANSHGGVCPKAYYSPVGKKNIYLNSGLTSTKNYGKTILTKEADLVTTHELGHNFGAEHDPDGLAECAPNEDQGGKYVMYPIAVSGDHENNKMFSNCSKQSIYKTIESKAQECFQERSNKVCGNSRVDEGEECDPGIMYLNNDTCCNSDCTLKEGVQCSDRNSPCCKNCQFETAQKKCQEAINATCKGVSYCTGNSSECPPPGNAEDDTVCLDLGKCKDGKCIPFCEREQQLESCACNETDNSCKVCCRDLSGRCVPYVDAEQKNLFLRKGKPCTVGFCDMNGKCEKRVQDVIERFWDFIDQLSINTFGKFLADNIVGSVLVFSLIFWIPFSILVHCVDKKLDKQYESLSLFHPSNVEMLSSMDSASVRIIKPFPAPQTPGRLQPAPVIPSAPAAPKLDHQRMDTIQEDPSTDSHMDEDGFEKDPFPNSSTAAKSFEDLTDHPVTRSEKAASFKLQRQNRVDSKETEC
GC-A act = GC-A (human) enzyme activation; HEK293 GC-A cells, cGMP TR-FRET, EC30 ANP; 0% at EC30 ANP, 100% saturating ANP; activation, % at 10 µM; P16066; actives 0.14% (n = 370,000); AID 1671463; in the data active = activation above about 40%
ADAM10 confirm = confirmation of inhibitors of human ADAM10. shares compounds with ADAM10 inh. ADAM10 QFRET peptide cleavage, EDANS fluorescence. inhibition, % at 6.95 µM. actives 1% (n = 2,100);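 active = inhibition above about 20% chosen separately for each screening run, limit read from the data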;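 also: 0% = DMSO wells and 100% = marimastat wells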
ADAM17 ctr = ADAM17 inhibition, counter-screen for ADAM10 exosite hits; shares compounds with ADAM10 inh; ADAM17 QFRET peptide cleavage, EDANS fluorescence; inhibition, % at 6.95 µM; actives 0.5% (n = 2,100); AID 743214;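 active = mean triplicate inhibition above the solvent-only control wells' mean plus 3 SD, cut at about 12% in these data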;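 also: 0% = DMSO wells and 100% = marimastat wells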
ADAM10 ctr = ADAM10 inhibition, counter-screen for ADAM17 exosite hits | shares compounds with ADAM17 inh | recombinant ADAM10, EDANS/DABCYL FRET peptide cleavage, 3 h | inhibition, % at 6.95 µM | actives 47% (n = 2,900) | AID 743256;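 active = mean inhibition over the triplicate runs exceeds the activity threshold set in the earlier primary screen, cut at about 20% in these data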;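 also: 0% = DMSO wells and 100% = marimastat wells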
ADAM17 confirm = confirmation of inhibitors of human ADAM17; actives 65% (n = 2,900); AID 743257; recombinant ADAM17, EDANS/DABCYL QFRET peptide cleavage; inhibition, % at 6.95 µM; shares compounds with ADAM17 inh;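 active = mean inhibition across replicates above the hit cutoff set in the primary screen, cut at about 8.5% in these data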;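 also: 0% = DMSO wells and 100% = marimastat wells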
* hit, by the source's call. Hits are enriched below; roughly 2% of the tested compounds scored in any of these assays.

`COC(=O)Cc1nnn2c1[C@H](C)[C@H](c1ccccc1Br)OC[C@@H]2c1ccccc1` gave ADAM10 inh 5.1, NPR2 activator -9.6, ADAM17 inh 0.4 and GC-A act -10.7.
`CCCN1CCCCC(NC(=O)c2cccs2)C1=O` (centres undefined) gave ADAM10 inh -6.7, NPR2 activator -2.4, ADAM17 inh -4.8 and GC-A act 2.6.
Screening CC(C)C[C@H](NC(=O)c1[nH]cnc1C(=O)N[C@@H](C)C(=O)OCc1ccccc1)C(=O)OCc1ccccc1 returned ADAM10 inh 25.4*, NPR2 activator 6.0, FAS TE block 17.4, ADAM17 inh 11.5*, GC-A act -0.6, ADAM10 confirm 9.6, ADAM17 ctr 2.8, ADAM10 ctr 40.1* and ADAM17 confirm 20.8*.
Cc1nonc1C1CCCN1Cc1cn[nH]c1-c1ccc(-c2ccccc2)cc1 (centres undefined) was read as ADAM10 inh 33.2*, NPR2 activator -7.2, FAS TE block 16.4, ADAM17 inh 16.8*, GC-A act -2.8, ADAM10 confirm 7.6, ADAM17 ctr 2.6, ADAM10 ctr 29.8* and ADAM17 confirm 18.9*.
For COc1ccc(Nc2oc(COc3cccc(C)c3)nc2C#N)cc1 the results were ADAM10 inh 29.7*, NPR2 activator 0.7, FAS TE block 23.1, ADAM17 inh 10.3*, GC-A act 2.6, ADAM10 confirm 4.3, ADAM17 ctr 1.4, ADAM10 ctr 20.7* and ADAM17 confirm 13.0*.
For C=CC(=O)Nc1cccc(Oc2cc(Cl)nc3[nH]ccc23)c1 the results were ADAM10 inh 20.8*, NPR2 activator 1.9, FAS TE block 3.6, ADAM17 inh 10.9*, GC-A act -1.7, ADAM10 confirm 3.7, ADAM17 ctr 1.7, ADAM10 ctr 11.1 and ADAM17 confirm 10.1*.
For COc1cc(S(=O)(=O)Nc2ccc(C)cc2)ccc1N=Cc1c(C)c(C#N)c(=O)n(C)c1O the results were ADAM10 inh -2.8, NPR2 activator -14.4, FAS TE block -2.4, ADAM17 inh 1.2 and GC-A act -19.7.
Screening N#C/C(=C\c1cn(-c2ccccc2)nc1-c1ccccc1)S(=O)(=O)c1ccccc1 returned ADAM10 inh -6.4, NPR2 activator -1.2, FAS TE block -1.7, ADAM17 inh 0.1 and GC-A act 0.0.
For COc1ccc(C2CC(=O)C(c3ccccc3)=CN2Cc2ccccc2)cc1 (centres undefined) the results were ADAM10 inh 2.0, NPR2 activator 1.1, ADAM17 inh 4.0 and GC-A act -2.9.
Screening CC(C)C[C@H](NC(=O)c1nc[nH]c1C(=O)NC1CCN(C(=O)OC(C)(C)C)CC1)C(=O)OC(C)(C)C returned ADAM10 inh 24.2*, NPR2 activator 2.9, FAS TE block 20.3, ADAM17 inh 9.4*, GC-A act 0.9, ADAM10 confirm 3.3, ADAM17 ctr 0.4, ADAM10 ctr 32.0* and ADAM17 confirm 16.1*.
Screening N#Cc1c(Cl)nc(N/N=C/c2ccccc2)c(Cl)c1Cl returned ADAM10 inh 22.8*, NPR2 activator 24.1, FAS TE block -10.2, ADAM17 inh 9.1*, GC-A act 18.1, ADAM10 confirm 30.6*, ADAM17 ctr 15.0*, ADAM10 ctr -121.0 and ADAM17 confirm -23.6.
COc1ccc(S[C@]2(C(=O)N(C)C)CC(=O)N(C(=O)C3CC3)[C@@H]2c2ccc(OC)cc2)cc1 was read as ADAM10 inh -1.2, NPR2 activator -9.5, ADAM17 inh -0.6 and GC-A act -7.0.
For CCn1cc([N+](=O)[O-])c(C(=O)N2N=C(c3ccc4ccccc4c3)CC2c2ccccc2O)n1 (centres undefined) the results were ADAM10 inh 24.4*, NPR2 activator -10.2, FAS TE block 14.4, ADAM17 inh 9.1*, GC-A act -9.3, ADAM10 confirm 8.2, ADAM17 ctr 2.5, ADAM10 ctr 33.2* and ADAM17 confirm 17.9*.
COC(=O)[C@]12C[C@H](CC(=O)NCc3cccc(C(F)(F)F)c3)C(=O)N(CCC3=CCCCC3)C1=C[C@H](C(C)C)O[C@@H]2C1CC1 was read as ADAM10 inh 8.8, NPR2 activator 2.5, ADAM17 inh 0.0 and GC-A act -2.6.
For Nc1[nH]c(C(=O)c2ccccc2)c(-c2ccc(Br)cc2)c1C(=O)NCCCN1CCOCC1 the results were ADAM10 inh -15.2, NPR2 activator -2.9, ADAM17 inh -6.9 and GC-A act -1.3.
CN(C)c1ccc(NC(=O)/C=C/c2ccccc2Cl)cc1 was read as ADAM10 inh 22.5*, NPR2 activator -3.7, FAS TE block -5.7, ADAM17 inh 11.6*, GC-A act -1.4, ADAM10 confirm 4.3, ADAM17 ctr 0.4, ADAM10 ctr -1.2 and ADAM17 confirm 1.5.
For O/N=C/c1cc(Br)ccc1OCc1ccccc1F the results were ADAM10 inh 20.6*, NPR2 activator -3.9, FAS TE block -10.9, ADAM17 inh 9.1*, GC-A act 6.0, ADAM10 confirm 5.5, ADAM17 ctr 1.4, ADAM10 ctr 29.9* and ADAM17 confirm 16.8*.
Nc1[nH]c(C(=O)c2ccccc2)c(-c2cccc(C(F)(F)F)c2)c1C(=O)NCCc1c[nH]c2ccccc12 was read as ADAM10 inh 23.6*, NPR2 activator -5.0, ADAM17 inh 9.0*, GC-A act -11.5, ADAM10 confirm 11.7, ADAM17 ctr 2.7, ADAM10 ctr 27.4* and ADAM17 confirm 14.5*.
For CN(C)c1ccc(NC(=O)c2cn(-c3ccccc3)nc2-c2cccs2)cc1 the results were ADAM10 inh 28.2*, NPR2 activator -0.6, FAS TE block 19.7, ADAM17 inh 13.3*, GC-A act -0.3, ADAM10 confirm 14.4, ADAM17 ctr 6.2, ADAM10 ctr 19.7 and ADAM17 confirm 9.7*.
